Reference: PubChem BioAssay (EPA / NIEHS)
Results filed as inconclusive are left out. A structure can be active in one record and inactive in another. Active and inactive are the calls of the source. Rule for the calls: active = hit-call score of the fitted dose curve at least 0.9, where 1 is the maximum; inconclusive = response in the unintended direction; inactive = score below 0.9.

Tests used:
[1] = ATG_XTT_Cytotoxicity: Cytotoxicity Assessment in the Attagene TRANS-FACTORIAL HepG2 Assay (AID 2283584);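 for AC50: cells exposed to compound for 24 h before reading; active means loss of viability signal versus DMSO baseline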
In short: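 HepG2 human liver cells, transiently transfected with multiple GAL4-UAS reporter units, were dosed and read at 24 h by XTT as cell number. Loss of signal was fitted relative to DMSO negative control baseline.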

[2] = TOX21_p53_BLA_p2_viability: Viability Assessment in the Tox21 HCT-116 p53 Agonism Beta-lactamase Assay, Phase 2 (AID 2283591);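 note: compound exposure lasted 16 h at 37 °C; actives lower the ATP signal meaning cytotoxicity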
In short: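 HCT116 p53-bla cells, 4000/well, dosed after 5 h plating (217-fold dilution of DMSO stocks) and incubated 16 h at 37C. Viability taken as cellular ATP by CellTiter-Glo luminescence after 30 min RT; signal loss marks cytotoxicity.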

[3] = target: Cellular tumor antigen p53 (Homo sapiens) (UniProt P04637); assay: TOX21_p53_BLA_p2_ratio: Tox21 HCT-116 p53 Agonism Beta-lactamase Assay, Ratio, Phase 2 (AID 2283592)
Chain of Cellular tumor antigen p53 (Homo sapiens) (P04637 whole entry, looked up): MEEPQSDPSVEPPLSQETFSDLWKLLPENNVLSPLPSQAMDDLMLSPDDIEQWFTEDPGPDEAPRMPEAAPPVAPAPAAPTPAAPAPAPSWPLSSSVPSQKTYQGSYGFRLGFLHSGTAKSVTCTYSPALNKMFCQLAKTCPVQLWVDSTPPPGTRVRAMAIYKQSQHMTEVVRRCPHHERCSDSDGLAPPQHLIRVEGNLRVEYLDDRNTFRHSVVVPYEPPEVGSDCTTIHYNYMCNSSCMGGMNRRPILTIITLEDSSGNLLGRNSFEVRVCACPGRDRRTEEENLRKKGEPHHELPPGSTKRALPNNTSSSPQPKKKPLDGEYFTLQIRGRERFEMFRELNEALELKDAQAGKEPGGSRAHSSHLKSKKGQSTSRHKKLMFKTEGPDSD
In short: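 HCT116 cells carrying a p53-responsive beta-lactamase reporter were plated, incubated 5 h at 37C, then dosed with compounds in DMSO (217-fold dilution) for 16 h. CCF4-AM substrate was added for 2 h at room temperature; the 460/530 nm emission ratio gave gain-of-signal activity relative to DMSO.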

[4] = TOX21_p53_BLA_p3_viability: Viability Assessment in the Tox21 HCT-116 p53 Agonism Beta-lactamase Assay, Phase 3 (AID 2283593);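 note: cells exposed to compound for 16 h before reading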
In short: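 HCT116 cells, 4000/well, dosed 5 h after plating by pin transfer (217-fold dilution from DMSO stock) and incubated 16 h at 37C, 5% CO2. Viability read as ATP luminescence with CellTiter-Glo after 30 min at room temperature.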

[5] = target: Cellular tumor antigen p53 (Homo sapiens) (UniProt P04637); assay: TOX21_p53_BLA_p3_ratio: Tox21 HCT-116 p53 Agonism Beta-lactamase Assay, Ratio, Phase 3 (AID 2283596)
In short: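 HCT116 p53-bla cells (4000/well) given compound in DMSO (217-fold dilution) after 5 h, incubated 16 h at 37C. CCF4-AM substrate 2 h at room temperature; 460/530 nm emission ratio, gain fitted against DMSO.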

[6] = TOX21_p53_BLA_p4_viability: Viability Assessment in the Tox21 HCT-116 p53 Agonism Beta-lactamase Assay, Phase 4 (AID 2283597);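 note: hits lower the luminescence signal meaning cytotoxicity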
In short: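 HCT116 p53-bla cells (4000/well) rested 5 h at 37C, then received compounds in DMSO (217-fold dilution) for 16 h at 37C, 5% CO2. CellTiter-Glo was added after the CCF4-AM read, and luminescence was read after 30 min at room temperature.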

[7] = target: Cellular tumor antigen p53 (Homo sapiens) (UniProt P04637); assay: TOX21_p53_BLA_p5_ratio: Tox21 HCT-116 p53 Agonism Beta-lactamase Assay, Ratio, Phase 5 (AID 2283599)
In short: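 HCT-116 p53-bla cells (4000/well) plated 5 h, dosed with compound (217-fold DMSO dilution) for 16 h at 37 C; CCF4-AM substrate 2 h at room temperature. Activity is the 460/530 nm emission ratio (405 nm excitation), fitted in gain-of-signal direction versus DMSO.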

Measured: AC50

NS(=O)(=O)c1cc(C(=O)O)c(NCc2ccco2)cc1Cl
inactive: [1]

CCCC1CCOC(C)S1 (centres undefined)
inactive: [1]

OC[C@H]1O[C@@H](O[C@H]2[C@H](O)[C@@H](O)[C@H](O)O[C@@H]2CO)[C@H](O)[C@@H](O)[C@H]1O
inactive: [1] | [2]

CCCCCCCCOC(=O)c1ccc(O)cc1
active: [1] 100 µM
inactive: [1]

NC(=O)c1cccnc1
inactive: [1] | [2] | [3] | [4] | [5] | [6]

CCC(C)(C)C1CCC(OC)CC1 (centres undefined)
inactive: [1] | [2] | [3] | [4] | [5] | [6] | [7]

CC12CCC(C1)C(C)(C)C2O (centres undefined)
inactive: [1] | [2] | [3] | [4] | [5]

CCCCC/C=C\C=C\C(=O)OCC
inactive: [1] | [5]
active: [2] 68.7 µM | [3] 75.6 µM | [4] 49.1 µM | [6] 66.6 µM | [7] 73.4 µM

c1ccc(Sc2ccccc2)cc1
inactive: [1]

CC1=CC(O)CC(C)(C)C1 (centres undefined)
inactive: [1] | [2]

O=C(O)c1cccc(Cl)n1
inactive: [1] | [2]

c1ccc(OCCOc2ccccc2)cc1
inactive: [1] | [2] | [3] | [4] | [5] | [6]

O=S1(=O)CC(Cl)(Cl)C(Cl)(Cl)C1
inactive: [3]
active: [1] 26 µM | [2] 7.38 µM | [4] 24.9 µM | [5] 47.6 µM | [6] 9.34 µM

CCCCOCC(C)OCC(C)O (centres undefined)
inactive: [1]

[Na+]
inactive: [1] | [2] | [3] | [4] | [5] | [6]

CCCCCCCCSCc1cc(C)c(O)c(CSCCCCCCCC)c1
inactive: [1]

OCCN1CCOCC1
inactive: [1]

NC(=O)c1c(Cl)cccc1Cl
inactive: [1]

COc1ccccc1O
inactive: [1] | [2] | [3] | [4] | [5] | [6]

Cc1ccccc1S
inactive: [1]

COc1ccc2[nH]cc(CCNC(C)=O)c2c1
inactive: [1] | [2] | [3] | [4] | [5] | [6]

CCOC(=O)C=Cc1ccccc1
inactive: [1] | [2] | [3] | [4] | [5] | [7]

O=C(O)c1cc2ccccc2cc1O
inactive: [1]

FC(F)(F)c1ccc(Cl)c(Cl)c1
inactive: [1] | [2] | [3] | [4] | [5] | [6] | [7]

c1ccc2scnc2c1
inactive: [1] | [2] | [3] | [4] | [5]

CC(=O)OC/C=C(C)/C=C/C=C(C)/C=C/C1=C(C)CCCC1(C)C
inactive: [1] | [2] | [3] | [6]

NC(N)=S
inactive: [1] | [2] | [3] | [5] | [7]
